According to the supplement of paper PMC6555819:

system: PPARg DBDmut IVT, anti-PPARg (DBD mutation: PPARg1 K132A/R137A, NR concentration 270 nM); assay: PBM binding z-score (relative to random genomic background probes); higher = stronger binding; sequences stand for … in GC…GCGATTGACAGCGTAGAATGAAGG
Outline: (§1)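 Binding z-scores take random background probes as their reference. They come from custom Agilent 4×180K protein-binding microarrays incubated 1 h with ligand-free nuclear receptor dimers, with antibodies against each partner (one per run) detecting binding. Scanned fluorescence was regression-normalized.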

| Sequence | PBM binding z-score |
| --- | --- |
| ATCGAAAGGTCGTGAGGTGTGTATACAGAAAGGC | 0.468 |
| GGAACGAGGGCAAAGGTGATAGCATCTGTCGACG | 0.895 |
| ATATGGAGGTTAAGGGTCATTCAGGTTGGTTCGC | 2.22 |
| ATCGAAAGGTCGTGAGGTGACTATACAGAAAGGC | 1.47 |
| CGTCAAAGTTCAACTAAGGTAACTTAAAGCACGC | 1.28 |
| CGGCCAAGGTCAAAGGTCAGTGAAGAGATGACGG | -0.114 |
| ATCTCTAGGTAAAGGTCAGTGAAAGATCGATAGA | 1.49 |
| CGTCCAAGGTCATAAGAGGTCAGTGAAGACAGAT | -0.112 |
| CCTAGTTGGCCAAGGTCACACACGCTATAGGTAC | 0.0264 |
| CCTTACGGGTCACGGGGTTATAGCACGACGAGCG | 3.61 |
| TAGCCTAGGTCATTCAGGGGTCAGTATAGAAAGC | 0.527 |
| TCTAGTTGGTTACGGAGGTCACACACGACGGGTA | 0.724 |
| AATACAGGGTCGCTAGGCCAGAGTAGGTACGAAT | -0.263 |
| ATACCAAGGTGATCGTGAGTTCGTTGATACTAAC | 0.822 |
| CGTCCAAGGTCAATGCTAGGTCACTGAAAGCATT | 0.266 |
| TTACCAAGGTCAGCTGAGGTCGTTGATCCAACTC | 0.114 |
| ATCGAAAGGTCGACGAGTTGAGTATACACCGTTT | 0.857 |
| TTACAAAGGTGAGCTGAGGTCGTTGATCCAACTC | -0.224 |
| GGAACGAGGGCATTCGAGTTGATAGCATGGCGAT | 0.402 |
| CCGACTGGGGCAAAGGTTACCACACTCAGTACGA | 0.282 |

| Sequence | PBM binding z-score |
| --- | --- |
| CGTCAAAGTTCAACTAATGTAACGTAAAGCACGC | 2.3 |
| CCTTACGGGTCACTCTAGGTTATAGCATCGGAGT | -0.339 |
| GCTTACGGGTCAAAGGTTATAGTATGAATAGAAT | 1.07 |
| CCTACAGGGCCAAAGGTCATTGATTCCAATGCTC | -0.141 |
| TAGCCTAGGTCATGGGCCAGTTTACCACGCGAAC | -0.602 |
| CGTCCAAGGTAAGAGAGGTCAGTGAATGCCGAGT | -1.45 |
| CCGACGGGGGCAGAAAGGTTACCATACCATCCGG | 2.71 |
| CCTACTGGGCCAAAGGTCAGTGATTCCAATGCTC | -0.864 |
| AGTCAAAGTTCATCTTGGTAACGTAAGATATGCT | 1.1 |
| ATACCAAGGTTATCGTGAGGTCGTTGATACTAAC | 0.559 |
| TCTCGGAGGTCACGAAGGTCAGAGCTTTCCAGAG | -0.128 |
| CCTTGCGGGTCACTGACAGGTTATAGCATTTGGA | -0.215 |
| CTCGAAAGGTCGTCCTCAGGTGAGTATACCAAAC | -0.144 |
| CAAACTAGGTCACCGGAAAGTCAAAGTCCGCATG | 3.47 |
| TAGCCTAGGTCATTCAGGGGCCAGAATAGAAAGC | 0.318 |
| CACACTAGGTCAAGAGGTCAAAGTCCGCTTCCCG | 1.84 |
| CTCGAAAGGTCGTGCTCAGGTGAGTATGCCAAAC | 0.173 |
| CAAACTAGGTCACAGAGGTCGAAGTCCGTGCGTA | 0.791 |
| CGTCCAAGGTCAGAGAGGTCATTGAATGCCGAGT | -1.01 |

system: PPARg homodimer (NR concentration 180 nM); assay: as above
Outline: as §1

| Sequence | PBM binding z-score |
| --- | --- |
| ATCGAAAGGTCGTGAGGTGTGTATACAGAAAGGC | 2.59 |
| GGAACGAGGGCAAAGGTGATAGCATCTGTCGACG | 1.42 |
| ATATGGAGGTTAAGGGTCATTCAGGTTGGTTCGC | 4.57 |
| ATCGAAAGGTCGTGAGGTGACTATACAGAAAGGC | 1.55 |
| CGTCAAAGTTCAACTAAGGTAACTTAAAGCACGC | 3.17 |
| CGGCCAAGGTCAAAGGTCAGTGAAGAGATGACGG | 7.63 |
| ATCTCTAGGTAAAGGTCAGTGAAAGATCGATAGA | 3.73 |
| CGTCCAAGGTCATAAGAGGTCAGTGAAGACAGAT | 7.68 |
| CCTAGTTGGCCAAGGTCACACACGCTATAGGTAC | 2.66 |
| CCTTACGGGTCACGGGGTTATAGCACGACGAGCG | 8.52 |
| TAGCCTAGGTCATTCAGGGGTCAGTATAGAAAGC | 9.82 |
| TCTAGTTGGTTACGGAGGTCACACACGACGGGTA | 3.22 |
| AATACAGGGTCGCTAGGCCAGAGTAGGTACGAAT | 0.213 |
| ATACCAAGGTGATCGTGAGTTCGTTGATACTAAC | 0.422 |
| CGTCCAAGGTCAATGCTAGGTCACTGAAAGCATT | 8.59 |
| TTACCAAGGTCAGCTGAGGTCGTTGATCCAACTC | 1.8 |
| ATCGAAAGGTCGACGAGTTGAGTATACACCGTTT | 1.26 |
| TTACAAAGGTGAGCTGAGGTCGTTGATCCAACTC | 1.41 |
| GGAACGAGGGCATTCGAGTTGATAGCATGGCGAT | -0.267 |
| CCGACTGGGGCAAAGGTTACCACACTCAGTACGA | 1.18 |

| Sequence | PBM binding z-score |
| --- | --- |
| CGTCAAAGTTCAACTAATGTAACGTAAAGCACGC | 3.42 |
| CCTTACGGGTCACTCTAGGTTATAGCATCGGAGT | 1.82 |
| GCTTACGGGTCAAAGGTTATAGTATGAATAGAAT | 1.98 |
| CCTACAGGGCCAAAGGTCATTGATTCCAATGCTC | 5.51 |
| TAGCCTAGGTCATGGGCCAGTTTACCACGCGAAC | 1.68 |
| CGTCCAAGGTAAGAGAGGTCAGTGAATGCCGAGT | 1.77 |
| CCGACGGGGGCAGAAAGGTTACCATACCATCCGG | 2.43 |
| CCTACTGGGCCAAAGGTCAGTGATTCCAATGCTC | 4.06 |
| AGTCAAAGTTCATCTTGGTAACGTAAGATATGCT | 2.64 |
| ATACCAAGGTTATCGTGAGGTCGTTGATACTAAC | 1.6 |
| TCTCGGAGGTCACGAAGGTCAGAGCTTTCCAGAG | 4.35 |
| CCTTGCGGGTCACTGACAGGTTATAGCATTTGGA | 2 |
| CTCGAAAGGTCGTCCTCAGGTGAGTATACCAAAC | 1.94 |
| CAAACTAGGTCACCGGAAAGTCAAAGTCCGCATG | 2.67 |
| TAGCCTAGGTCATTCAGGGGCCAGAATAGAAAGC | 1.44 |
| CACACTAGGTCAAGAGGTCAAAGTCCGCTTCCCG | 7.46 |
| CTCGAAAGGTCGTGCTCAGGTGAGTATGCCAAAC | 1.39 |
| CAAACTAGGTCACAGAGGTCGAAGTCCGTGCGTA | 2.22 |
| CGTCCAAGGTCAGAGAGGTCATTGAATGCCGAGT | 2.82 |
